# Measurements as given in PubChem BioAssay.
# “And” between values parts separate entries of the source, which are not always exact repeats. Equal entries are not always repeated. The source made the active and inactive calls. Unless noted, no rule for the calls is given here.
# Legend:
# [1] = tested on: Wnt5a (protein binding on small-molecule microarray); assay: Wnt5a binders on small-molecule microarray, primary screen, biophysical, 635/667 nm fluorescence (AID 1142); settings: 635 nm fluorescence, higher = more signal;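 also: fluorescence read at 667 nm with signal to noise per printed feature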
# [2] = cell viability in Huh7 cells, primary screen, cytotoxicity control for HCV replication inhibitor project, CellTiter-Glo luminescence, basal, 48 h (AID 1143); settings: Huh7 HCV replicon, higher = more signal, called active from +8 up or from −8 down;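 also: Huh7 hepatoma cells carrying a hepatitis C replication reporter with no stimulus; test concentration not given here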
# [3] = P. aeruginosa biofilm formation inhibitors, primary screen, PAO1 strain, BacTiter-Glo luminescence, LB-PBS (AID 1144); settings: 12 h, higher = more signal
# [4] = CREB reporter modulators without forskolin, primary screen, cell-based, PC12, CRE-LacZ reporter, unstimulated (AID 1145); settings: no forskolin, luminescence, 4.5 h, higher = more signal, called active from +8 up or from −8 down
# [5] = CREB reporter modulators under forskolin, primary screen, cell-based, PC12, CRE-LacZ reporter, forskolin-stimulated (AID 1146); settings: luminescence, 4.5 h, higher = more signal, called active from +8 up or from −8 down;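 also: PC12 cells with 6xCRE LacZ reporter stimulated by forskolin 10 µM; beta-galactosidase reporter signal reflecting CREB driven transcription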
# [6] = target: Streptavidin (Streptomyces avidinii) (UniProt P22629); assay: streptavidin binders on small-molecule microarray, primary screen, artefact control for SMM compound annotation, biophysical, 635/667 nm fluorescence (AID 1147); settings: streptavidin binding, higher = more signal;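 also: signal reflects streptavidin binding to arrayed compounds as a control protein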
# Streptavidin (Streptomyces avidinii), sequence (P22629 whole entry, looked up): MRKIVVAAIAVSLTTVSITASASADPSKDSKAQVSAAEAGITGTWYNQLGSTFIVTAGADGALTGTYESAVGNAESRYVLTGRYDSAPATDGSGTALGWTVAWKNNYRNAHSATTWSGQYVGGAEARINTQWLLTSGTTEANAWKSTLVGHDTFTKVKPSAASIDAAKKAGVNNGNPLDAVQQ
# [7] = small-molecule binders of probe aInhba, primary screen, biochemical, small-molecule microarray, 635/667 nm fluorescence (AID 1148); settings: higher = more signal;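 also: score merges 667nm spot fluorescence with signal-to-noise for antibody binding to printed compounds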
# Torsin-1A (Homo sapiens) [8] = target: Torsin-1A (Homo sapiens) (UniProt O14656); assay: torsin A binders from cell lysate, primary screen, small-molecule microarray, wild-type, 635/667 nm (AID 1149); settings: COS7 hTOR1A-WT lysate, 635 nm fluorescence, higher = more signal
# Torsin-1A (Homo sapiens), sequence (O14656 whole entry, looked up): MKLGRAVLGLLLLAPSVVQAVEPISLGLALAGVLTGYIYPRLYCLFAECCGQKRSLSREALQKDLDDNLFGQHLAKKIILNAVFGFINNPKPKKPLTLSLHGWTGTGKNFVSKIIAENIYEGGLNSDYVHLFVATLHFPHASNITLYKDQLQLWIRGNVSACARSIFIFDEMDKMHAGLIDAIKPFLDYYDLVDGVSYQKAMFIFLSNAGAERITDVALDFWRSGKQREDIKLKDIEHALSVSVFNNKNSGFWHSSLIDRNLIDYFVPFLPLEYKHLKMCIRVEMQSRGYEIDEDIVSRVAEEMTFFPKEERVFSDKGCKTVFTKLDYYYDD
# Torsin-1A (Homo sapiens) [9] = target: Torsin-1A (Homo sapiens) (UniProt O14656); assay: small-molecule binders of mutant TOR1A in lysate, primary screen, cell lysate, small-molecule microarray, COS7 lysate, 635/667 nm fluorescence (AID 1150); settings: COS7 hTOR1A mutant lysate, 635 nm fluorescence, higher = more signal;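 also: score pools 667 nm emission and signal to noise measuring lysate protein binding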
# [10] = tested on: Sonic hedgehog protein (Shh); assay: small-molecule binders of Shh protein, primary screen, biochemical, small-molecule microarray, 635/667 nm fluorescence (AID 1151); settings: small-molecule microarray binding, 635 nm fluorescence; higher = more signal;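 also: Shh protein binding to compounds spotted on small-molecule microarray slides; score combines spot fluorescence intensity with signal-to-noise across triplicate slides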
# [11] = E. coli DRC41 culture turbidity changes, primary screen, E. coli filamentation inducer project, strain DRC41, OD650, 48 h (AID 1152);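 also: E. coli MC1000 strain DRC41 lacking acrAB efflux pump and sulA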; settings: E. coli DRC41 (acrAB sulA), higher = more signal, called active from +8 up or from −8 down
# [12] = small-molecule binders of probe aLefty1, primary screen, biochemical, small-molecule microarray, 635/667 nm fluorescence (AID 1153); settings: higher = more signal;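 also: score merges spot fluorescence with signal-to-noise ratio from the scanned slide images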
# [13] = PSAC antagonists in infected red cells, primary screen, cell-based, P. falciparum Indochina, OD700, 1 h (AID 1154); settings: P. falciparum Indochina infected RBC osmotic lysis, higher = more signal, called active from +8 up or from −8 down
# [14] = PSAC antagonists in infected red cells, primary screen, cell-based, P. falciparum Indochina, OD700, 2 h (AID 1155);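 also: lysis reports solute entry through the parasite surface anion channel PSAC; channel blockers reduce lysis of infected cells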; settings: P. falciparum Indochina infected erythrocytes, osmotic lysis OD700; higher = more signal, called active from +8 up or from −8 down
# [15] = osmotic lysis modulators in infected erythrocytes, primary screen, PSAC antagonist project, cell-based, P. falciparum Indochina, OD700, 3 h (AID 1156); settings: higher = more signal, called active from +8 up or from −8 down
# [16] = PSAC antagonists in infected red cells, primary screen, cell-based, P. falciparum Indochina, OD700, 18 h (AID 1157); settings: P. falciparum Indochina infected erythrocytes, osmotic lysis OD700, 18 h; higher = more signal, called active from +8 up or from −8 down
# [17] = modulators of S6 phosphorylation in cells, primary screen, cell-based, A549, cytoblot, luminescence, serum-stimulated (AID 1158); settings: A549 phospho-S6 cytoblot, 5 h, higher = more signal;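 also: serum-stimulated A549 lung adenocarcinoma cells; signal is phosphorylated S6 detected by cytoblot immunostaining with HRP secondary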
# [18] = target: NADPH oxidase 2 (Homo sapiens) (UniProt P04839); assay: NOX2-dependent H2O2 signal modulators, primary screen, NOX inhibitor project, cell-based, HEK293-NOX2, PMA-stimulated, Amplex Red fluorescence (AID 1159); settings: 45 min, higher = more signal, called active from +8 up or from −8 down; also: test concentration not given here
# NADPH oxidase 2 (Homo sapiens), sequence (P04839 whole entry, looked up): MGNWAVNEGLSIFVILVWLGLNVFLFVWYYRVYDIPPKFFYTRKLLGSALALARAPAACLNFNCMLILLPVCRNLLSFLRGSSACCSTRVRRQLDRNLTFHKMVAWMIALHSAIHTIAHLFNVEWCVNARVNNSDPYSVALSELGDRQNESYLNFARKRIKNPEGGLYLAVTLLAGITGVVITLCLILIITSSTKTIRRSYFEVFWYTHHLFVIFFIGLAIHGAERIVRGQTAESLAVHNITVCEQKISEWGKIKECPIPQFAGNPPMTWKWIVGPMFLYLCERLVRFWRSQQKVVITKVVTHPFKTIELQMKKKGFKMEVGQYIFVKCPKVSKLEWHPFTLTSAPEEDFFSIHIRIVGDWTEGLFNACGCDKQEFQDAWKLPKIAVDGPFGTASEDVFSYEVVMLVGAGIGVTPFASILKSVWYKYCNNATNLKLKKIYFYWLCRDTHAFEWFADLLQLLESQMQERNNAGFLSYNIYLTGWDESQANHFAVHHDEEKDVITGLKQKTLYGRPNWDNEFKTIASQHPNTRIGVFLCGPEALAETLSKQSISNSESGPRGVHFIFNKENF
# [19] = target: NADPH oxidase 4 (Homo sapiens) (UniProt Q9NPH5); assay: NOX4-dependent H2O2 signal modulators, primary screen, NOX inhibitor project, cell-based, HEK293-NOX4, tetracycline-induced, Amplex Red fluorescence (AID 1160); settings: 45 min, higher = more signal, called active from +8 up or from −8 down
# NADPH oxidase 4 (Homo sapiens), sequence (Q9NPH5 whole entry, looked up): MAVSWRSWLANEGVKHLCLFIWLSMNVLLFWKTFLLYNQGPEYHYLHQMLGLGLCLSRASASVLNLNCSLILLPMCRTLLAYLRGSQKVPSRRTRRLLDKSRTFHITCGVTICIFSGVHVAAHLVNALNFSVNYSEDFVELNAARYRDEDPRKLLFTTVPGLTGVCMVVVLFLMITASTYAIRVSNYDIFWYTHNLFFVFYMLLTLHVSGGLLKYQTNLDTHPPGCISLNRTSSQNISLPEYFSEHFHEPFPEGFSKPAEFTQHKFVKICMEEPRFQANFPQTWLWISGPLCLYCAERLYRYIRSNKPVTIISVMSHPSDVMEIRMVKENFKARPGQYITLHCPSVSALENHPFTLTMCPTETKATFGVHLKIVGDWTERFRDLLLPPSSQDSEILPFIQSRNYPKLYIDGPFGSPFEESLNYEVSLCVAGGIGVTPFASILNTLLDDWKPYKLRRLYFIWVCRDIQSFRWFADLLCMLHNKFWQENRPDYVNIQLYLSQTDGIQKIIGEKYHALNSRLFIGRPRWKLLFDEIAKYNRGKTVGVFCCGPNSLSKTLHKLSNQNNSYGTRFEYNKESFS
# [20] = target: NADPH oxidase 5 (Homo sapiens) (UniProt Q96PH1); assay: NOX5-dependent H2O2 signal modulators, primary screen, NOX inhibitor project, cell-based, HEK293-NOX5, Amplex Red fluorescence (AID 1161); settings: HEK293-NOX5, ionomycin, 45 min, higher = more signal
# NADPH oxidase 5 (Homo sapiens), sequence (Q96PH1 whole entry, looked up): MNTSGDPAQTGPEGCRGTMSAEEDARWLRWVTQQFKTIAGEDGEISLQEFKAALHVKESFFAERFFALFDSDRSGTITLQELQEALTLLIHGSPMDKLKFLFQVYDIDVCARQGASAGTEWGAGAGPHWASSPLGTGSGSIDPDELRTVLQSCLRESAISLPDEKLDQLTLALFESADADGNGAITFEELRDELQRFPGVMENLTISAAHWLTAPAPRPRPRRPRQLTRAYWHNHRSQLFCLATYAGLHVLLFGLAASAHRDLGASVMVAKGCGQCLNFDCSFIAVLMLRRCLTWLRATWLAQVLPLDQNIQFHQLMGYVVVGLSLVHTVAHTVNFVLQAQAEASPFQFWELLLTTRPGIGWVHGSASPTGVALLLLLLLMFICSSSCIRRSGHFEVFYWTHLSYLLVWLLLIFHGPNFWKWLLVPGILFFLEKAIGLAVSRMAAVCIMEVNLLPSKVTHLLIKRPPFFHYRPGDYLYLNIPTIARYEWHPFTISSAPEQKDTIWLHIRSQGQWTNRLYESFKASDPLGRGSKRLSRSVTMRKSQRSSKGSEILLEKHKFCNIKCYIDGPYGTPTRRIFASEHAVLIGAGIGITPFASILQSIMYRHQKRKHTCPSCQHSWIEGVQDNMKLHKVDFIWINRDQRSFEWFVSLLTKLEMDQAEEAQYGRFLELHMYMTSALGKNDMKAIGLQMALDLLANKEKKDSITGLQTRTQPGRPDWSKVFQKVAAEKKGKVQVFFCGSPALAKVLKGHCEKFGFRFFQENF
SMILES,composite z-score [1],z-score [2],z-score [3],z-score [4],z-score [5],composite z-score [6],composite z-score [7],composite z-score (Torsin-1A (Homo sapiens) [8]),composite z-score (Torsin-1A (Homo sapiens) [9]),composite z-score [10],z-score [11],composite z-score [12],z-score [13],z-score [14],z-score [15],z-score [16],z-score [17],z-score [18],z-score [19],z-score [20]
C=C[C@H](C)[C@@H](O)c1ccc(OCCO)cc1,-0.827 and -0.751,-1.64 (inactive) and 0.216 (inactive),0.0711 (inactive) and -0.987 (inactive),-0.883 (inactive) and 0.861 (inactive),-0.783 (inactive) and -0.722 (inactive),0.129 and -0.772,-0.37 and -0.208,-1.96 and -1.8,-2.09 and -1.25,0.134 and 0.524,-0.454 (inactive) and -0.0821 (inactive),-0.235 and -0.146,0.92 (inactive) and 1.14 (inactive),0.613 (inactive) and 0.0956 (inactive),-0.642 (inactive) and -0.202 (inactive),0.232 (inactive) and 0.252 (inactive),-0.248 and -0.5,0.149 (inactive) and -0.758 (inactive),0.101 (inactive) and -0.0609 (inactive),0.297 and 0.492
CCN1C(=O)[C@H]2[C@H]3[C@H](O)[C@H](O)CC(=NOC[C@@H](O)COCc4ccco4)[C@@H]3CC[C@H]2C1=O,0.0867 and 0.192,0.343 (inactive) and 0.422 (inactive),-1.34 (inactive) and -0.00909 (inactive),-0.746 (inactive) and 1.6 (inactive),0.463 (inactive) and 0.503 (inactive),-0.503 and -0.321,-0.324 and -0.15,3.48 and 0.374,3.12 and 0.272,2.1 and 1.78,-0.423 (inactive) and -0.268 (inactive),-0.0877 and -0.101,-0.0538 (inactive) and 1.03 (inactive),-0.0403 (inactive) and 0.0127 (inactive),-0.534 (inactive) and 1.78 (inactive),-0.21 (inactive) and 0.464 (inactive),0.485 and 0.312,-0.535 (inactive) and 0.394 (inactive),-1.86 (inactive) and -0.599 (inactive),-0.844 and -0.174
CCCC[C@@H]1CN2[C@@H](CC[C@@H](C)[C@@H]2c2ccc(Br)cc2)C(=O)O1,-0.0248 and 0.0673,-0.216 (inactive) and -0.116 (inactive),0.283 (inactive) and 1.16 (inactive),-0.704 (inactive) and 1.1 (inactive),0.693 (inactive) and 0.189 (inactive),0.119 and 0.117,-0.101 and 0.0074,0.434 and -0.0758,0.458 and 0.139,0.611 and 0.993,-0.247 (inactive) and -1.23 (inactive),-0.0601 and -0.0141,0.952 (inactive) and 1.74 (inactive),-0.255 (inactive) and 0.94 (inactive),0.0015 (inactive) and -0.273 (inactive),0.367 (inactive) and 0.443 (inactive),-1.02 and -0.612,1.18 (inactive) and -0.0488 (inactive),0.883 (inactive) and 0.821 (inactive),0.637 and 0.0426
